The text below walks through data of PubChem BioAssay (NCATS).

A short description of test [1]: Primary qHTS for Huh7 cytotoxicity: counterscreen for inhibitors of MERS-S pseudotyped particle cell entry (AID 1479147). The settings on record: cell viability read-out; series mostly up to 57.1 µM. (qHTS replaces the single test concentration by a dilution series.)
The nature of test [2]: Primary qHTS for inhibitors of MERS-S pseudo-typed particle cell entry (AID 1479149). For activity change, negative = inhibition: % is set by controls: 0 for no effect and ±100 for the full control effect. Note: nearly all actives have a fitted effect of over 60% in size. Note: potency is the fitted concentration of half-maximal effect. Conditions: MERS-S pseudotyped particle entry, luciferase; series mostly up to 57.1 µM.
Test [3] is described as follows: Primary qHTS for Vero E6 cytotoxicity: counterscreen for inhibitors of SARS-S pseudo-typed particle cell entry (AID 1479150). The settings on record: cell viability; series mostly up to 57.1 µM.
The nature of test [4]: Cytotoxicity counterscreen for inhibitors of SARS-CoV-2 cell entry (AID 1645845). Note: nearly all actives have a fitted effect of over 50% in size. Conditions: cell viability (SARS-CoV-2 entry assay cells); series mostly up to 57.1 µM. The essentials:
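HEK293-ACE2 cells (Expi293F stably expressing human ACE2) seeded overnight, then compound for 1 h plus 48 h at 37C. Viability as ATP content by luminescence; normalized to wells with cells and media-only wells.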
(The purpose of a counterscreen is to sort out artefacts and off-target activity.)

A short description of test [5]: Primary qHTS for inhibitors of La Crosse Virus (LACV) - induced cell death in SH-SY5Y cells (AID 1508616; active = well fitted curve in the direction sought with a large enough effect; an effect the other way counts as inactive or inconclusive;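 note: top concentration of the series differs between compounds; 0% = infected DMSO wells and 100% = uninfected DMSO wells; higher means more rescue of cells from virus-induced death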). The settings on record: SH-SY5Y LACV cytopathicity rescue, ATP luminescence, 6 d; series mostly up to 4.29 µM. The method in brief:
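Readout was luminescence from ATPLite 1step added after a 6-day LACV infection (0.01 MOI) of SH-SY5Y cells that had received pin-transferred compound 24 hr after seeding.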

Test [6] can be described thus: Primary qHTS for small molecule stabilizers of the endoplasmic reticulum resident proteome: Secreted ER Calcium Modulated Protein (SERCaMP) assay (AID 1508630; active = well fitted curve in the direction sought with a large enough effect; an effect the other way counts as inactive or inconclusive; note: % is set by controls: 0 for no effect and ±100 for the full control effect). Conditions: SH-SY5Y GLuc-SERCaMP (Gaussia luciferase released on ER calcium loss) secretion, thapsigargin, luminescence; series mostly up to 38.4 µM. The method in brief:
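GLuc-SERCaMP-expressing SH-SY5Y cells, pretreated 16 h with compound, are challenged with thapsigargin to empty ER calcium stores; after 4 h, coelenterazine is added directly to the medium and luminescence is imaged.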

The nature of test [7]: A High-Content qHTS Against Drug Library for the Identification of Small Molecules that Inhibit DYT1 Early Onset Primary Dystonia-Associated Cell Pathology (AID 1645839). The settings on record: HEK293 Flp-In EGFP-delE TorsinA, punctate imaging, 48 h; series mostly up to 46.1 µM. The method in brief:
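Flp-In T-REx 293 cells with tetracycline-inducible EGFP-delE hTOR1A (WT EGFP-hTOR1A as reference), 800 cells/well; compound added with tetracycline, 48 h at 37 C. Fixed, permeabilized cells imaged; %pathology (punctate TorsinA) primary, cell count counterscreen.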

The target in test [8] is Cytochrome P450 2C9 (Homo sapiens) (UniProt P11712). Description: Cytochrome P450 family 2 subfamily C member 9 (CYP2C9) small molecule antagonists: luciferase biochemical (cell-free) qHTS assay (AID 1645842; active = well fitted curve in the direction sought with a large enough effect in the repeat runs; an effect the other way counts as inactive or inconclusive; note: % is set by controls: 0 for no effect and ±100 for the full control effect; nearly all actives have a fitted effect of over 55% in size). Conditions: P450-Glo CYP2C9 enzyme assay, luciferin luminescence; series mostly up to 57.4 µM. The method in brief: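 Luminescence, after 20 min with luciferin detection reagent, reflected CYP2C9 turnover during a 1 h NADPH-driven reaction at 37C. Enzyme-substrate mix contained 0.4% bovine serum albumin and was preincubated with compound 10 min at room temperature.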

A short description of test [9]: Primary qHTS to identify inhibitors of SARS-CoV-2 cell entry (AID 1645846). Note: nearly all actives have a fitted effect of over 45% in size. Conditions: SARS-CoV-2 pseudovirus cell entry assay, luminescence; activity change, negative = inhibition: at 57.1 µM (top of the series) unless noted; series mostly up to 57.1 µM. The essentials:
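Data are normalized to wells receiving SARS-CoV-2-S pseudoparticles and those given bald particles. Entry signal was luciferase luminescence in stable hACE2 Expi293F cells, 48 hr post-infection, after 1 hr compound pretreatment.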

Test [10] addresses Calcium and integrin-binding protein 1 (Homo sapiens) (UniProt Q99828). The experiment in a line: Primary qHTS for Identification of Calcium Integrin Binding Protein 1 (CIB1) Competitor (AID 1508620; active = well fitted curve in the direction sought with a large enough effect; an effect the other way counts as inactive or inconclusive;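 note: GST tagged CIB1 binding a fluorescein labelled alphaIIb integrin peptide tracer; top concentration of the series differs between compounds; % is set by controls: 0 for no effect and ±100 for the full control effect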). The settings on record: CIB1-GST / FITC-alphaIIb peptide fluorescence polarization; series mostly up to 114 µM. The method in brief:
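Fluorescence polarization competition: GST-tagged CIB1 (1 uM final) preincubated with compound 15 min at room temperature, then FITC-labelled alphaIIb peptide (100 nM final) added. After 15 min at room temperature, polarization read at Ex 480/Em 540.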

Test [11] concerns the target Cytochrome P450 2D6 (Homo sapiens) (UniProt P10635). Description: Cytochrome P450 family 2 subfamily D member 6 (CYP2D6) small molecule antagonists: luciferase biochemical (cell-free) qHTS assay (AID 1645840; active = well fitted curve in the direction sought with a large enough effect in the repeat runs; an effect the other way counts as inactive or inconclusive; note: potency is the fitted concentration of half-maximal effect; nearly all actives have a fitted effect of over 55% in size). Conditions: P450-Glo CYP2D6 enzyme, luciferin luminescence, 1 h; series mostly up to 57.4 µM. The method in brief:
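P450-Glo luminescent screen: recombinant CYP2D6 enzyme–proluciferin substrate mix preincubated with compound 10 min at room temperature, then NADPH regeneration added for 1 h at room temperature. Detection reagent added for 20 min; luciferin light read as relative luminescence units.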

The nature of test [12]: VSVG counterscreen qHTS to identify inhibitors of SARS-CoV-2 cell entry (AID 1645847). Note: potency is the fitted concentration of half-maximal effect; nearly all actives have a fitted effect of over 65% in size. Conditions: VSV-G pseudotyped particle entry, luciferase; series mostly up to 57.2 µM. The method in brief:
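Counterscreen using VSV-G (not spike) pseudotyped MLV particles on ACE2-expressing Expi293F cells after 1 h compound preincubation; infection ran 48 h at 37 °C. Data normalized to VSV-G PP and bald-PP wells.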

In test [13] the target is Papain (Carica papaya) (UniProt P00784). Description: Primary qHTS assay for inhibitors of the protease papain (AID 1645873; active = well fitted curve in the direction sought with a large enough effect; an effect the other way counts as inactive or inconclusive;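 note: papain turnover of Z-FR-AMC read as the AMC fluorescence gain over 10 min; % is set by controls: 0 for no effect and ±100 for the full control effect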). The settings on record: papain Z-FR-AMC cleavage, AMC fluorescence; series mostly up to 49.8 µM.

Results filed as inconclusive are left out. The source made the active and inactive calls. Unless noted, calls come from the whole dose curve.

Cytochrome P450 2D6 (Homo sapiens), sequence (P10635 whole entry, looked up): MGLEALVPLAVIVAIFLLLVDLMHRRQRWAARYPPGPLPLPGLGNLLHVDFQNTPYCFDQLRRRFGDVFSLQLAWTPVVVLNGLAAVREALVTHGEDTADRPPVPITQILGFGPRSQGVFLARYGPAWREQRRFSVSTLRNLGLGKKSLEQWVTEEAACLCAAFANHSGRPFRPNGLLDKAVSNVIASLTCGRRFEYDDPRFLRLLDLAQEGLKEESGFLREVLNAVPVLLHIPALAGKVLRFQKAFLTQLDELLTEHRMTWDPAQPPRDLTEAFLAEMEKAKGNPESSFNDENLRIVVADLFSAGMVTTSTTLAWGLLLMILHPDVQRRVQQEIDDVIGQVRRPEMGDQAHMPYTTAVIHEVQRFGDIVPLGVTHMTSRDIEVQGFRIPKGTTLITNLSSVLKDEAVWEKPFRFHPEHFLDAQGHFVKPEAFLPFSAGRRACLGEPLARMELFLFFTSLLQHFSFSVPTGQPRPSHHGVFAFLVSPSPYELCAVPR
Calcium and integrin-binding protein 1 (Homo sapiens), sequence (Q99828 whole entry, looked up): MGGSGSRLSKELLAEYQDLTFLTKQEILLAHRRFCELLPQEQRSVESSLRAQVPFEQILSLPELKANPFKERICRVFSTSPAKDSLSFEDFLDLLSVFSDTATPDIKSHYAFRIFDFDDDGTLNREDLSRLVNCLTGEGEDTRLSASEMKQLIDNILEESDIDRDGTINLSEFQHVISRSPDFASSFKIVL
Cytochrome P450 2C9 (Homo sapiens), sequence (P11712 whole entry, looked up): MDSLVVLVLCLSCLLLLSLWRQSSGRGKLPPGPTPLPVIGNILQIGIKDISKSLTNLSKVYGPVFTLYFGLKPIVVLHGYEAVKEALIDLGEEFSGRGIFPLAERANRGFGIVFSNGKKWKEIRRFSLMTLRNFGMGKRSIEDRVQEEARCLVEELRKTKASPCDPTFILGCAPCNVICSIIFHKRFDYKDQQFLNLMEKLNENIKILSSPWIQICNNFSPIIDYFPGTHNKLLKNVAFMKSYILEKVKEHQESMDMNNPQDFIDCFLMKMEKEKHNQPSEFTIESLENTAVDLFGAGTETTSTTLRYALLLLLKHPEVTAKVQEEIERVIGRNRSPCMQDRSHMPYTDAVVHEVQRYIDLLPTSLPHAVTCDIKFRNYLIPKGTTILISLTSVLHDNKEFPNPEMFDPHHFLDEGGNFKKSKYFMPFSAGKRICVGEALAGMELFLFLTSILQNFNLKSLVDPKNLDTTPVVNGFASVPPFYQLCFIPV
Papain (Carica papaya), sequence (P00784 whole entry, looked up): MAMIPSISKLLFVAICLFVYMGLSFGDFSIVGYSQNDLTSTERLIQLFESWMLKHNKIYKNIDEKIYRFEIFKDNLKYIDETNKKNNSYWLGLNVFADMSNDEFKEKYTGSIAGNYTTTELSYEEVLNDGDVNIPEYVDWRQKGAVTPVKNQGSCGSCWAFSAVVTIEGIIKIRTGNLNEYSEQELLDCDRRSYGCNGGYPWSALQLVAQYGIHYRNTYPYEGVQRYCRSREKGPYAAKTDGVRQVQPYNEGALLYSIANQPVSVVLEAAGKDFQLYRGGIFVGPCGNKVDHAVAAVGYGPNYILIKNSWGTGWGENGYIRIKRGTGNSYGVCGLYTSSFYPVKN

In the case of `CC#C[C@]1(O)CC[C@H]2[C@@H]3CCC4=CC(=O)CCC4=C3[C@@H](c3ccc(N(C)C)cc3)C[C@@]21C`, the Potency entry in test [1], in [2], in [3] and in test [4] was “inactive” each time.

As for `CN(CCOc1ccc(NS(C)(=O)=O)cc1)CCc1ccc(NS(C)(=O)=O)cc1`, the Potency entry in test [1], in [2], in test [3] and in [4] was “inactive” in each case.

For `CC[C@@H](CO)NC(=O)[C@@H]1C=C2c3cccc4[nH]cc(c34)C[C@H]2N(C)C1`, the Potency entry in test [1], in test [2], in test [3], in [5], in test [7] and in test [8] was “inactive” throughout. Moreover, in test [4], the Potency result was “inactive”. In addition, the result in [6] was inactive. For the same compound, the activity change, negative = inhibition in test [9] is -4.87%.

On to `CCCN(CCc1cccs1)[C@H]1CCc2c(O)cccc2C1`, for which the Potency result in test [1], in test [2], in test [3] and in [4] was “inactive” each time.

As for `Clc1ccc(COC(Cn2ccnc2)c2ccc(Cl)cc2Cl)cc1` (stereo not given), the Potency result in test [1], in test [3], in test [5] and in test [10] was “inactive” throughout. The Potency was 25.1 µM (active) in test [2], 0.219 µM (active) in [11] and 12.1 µM (active) in test [12].

In the case of `O=NN(CCCl)C(=O)NCCCl`, the Potency result in test [1], in test [2], in test [3] and in test [4] was “inactive” throughout.

Consider `N[C@@H]1CONC1=O`, for which the Potency entry in test [1], in [2], in [3] and in test [4] was “inactive” in each case.

With `C=C1CC[C@@]2(O)[C@H]3Cc4ccc(O)c5c4[C@@]2(CCN3CC2CC2)[C@H]1O5`, the Potency result in test [1], in test [2], in test [3], in test [5], in [10] and in test [7] was “inactive” in each case. The Potency result in test [8], in test [4] and in [9] was “inactive” in each case. For the same compound, in test [11], the Potency was 2.75 µM (active).

In the case of `CN(C)[C@@H]1C(=O)C(C(N)=O)=C(O)[C@@]2(O)C(=O)C3=C(O)c4c(O)cccc4[C@@](C)(O)[C@H]3C[C@@H]12`, the Potency entry in test [1], in test [2], in [3], in [5], in [10] and in test [7] was “inactive” in each case. Moreover, the Potency entry in [4] and in test [9] was “inactive” each time. In test [11], the Potency is 15.5 µM (active).

`O[C@@H]1CO[C@H]2[C@@H]1OC[C@@H]2O`: the Potency entry in [1], in test [2], in test [3] and in [4] was “inactive” each time.

On to `Cc1onc(-c2ccccc2Cl)c1C(=O)N[C@@H]1C(=O)N2[C@@H]1SC(C)(C)[C@@H]2C(=O)O`, for which the Potency result in [1], in test [2], in [3] and in [4] was “inactive” each time.

For `Cc1onc(-c2c(Cl)cccc2Cl)c1C(=O)N[C@@H]1C(=O)N2[C@@H]1SC(C)(C)[C@@H]2C(=O)O`, the Potency entry in test [1], in test [2], in [3] and in test [4] was “inactive” throughout.

For `CC1=C(C(=O)O)N2C(=O)[C@@H](NC(=O)[C@H](N)c3ccccc3)[C@H]2SC1`, the Potency entry in test [1], in test [2], in test [3] and in test [4] was “inactive” throughout.

As for `CCCC1CCCCN1` (stereo not given), the Potency result in test [1], in test [2], in [3], in test [5], in test [10] and in [7] was “inactive” each time. Also, the Potency result in test [8], in [4] and in test [9] was “inactive” in each case.

Take `O=NN(CCCl)C(=O)NC1CCCCC1`: the Potency entry in test [1], in test [2], in test [3] and in test [4] was “inactive” throughout.

As to `CC(C)NCC(O)COc1cccc2[nH]ccc12` (stereo not given), the Potency result in test [1], in [2], in test [3] and in [4] was “inactive” in each case.

For the compound `COC(=O)CCc1ccc(OCC(O)CNC(C)C)cc1` (stereo not given), the Potency result in [1], in [2], in test [3] and in [4] was “inactive” each time.

For `Cc1ncc([N+](=O)[O-])n1CCO`, the Potency result in test [1], in [2], in test [3] and in [4] was “inactive” each time.

For `COC(=O)N[C@H](C(=O)N[C@@H](Cc1ccccc1)[C@@H](O)CN(Cc1ccc(-c2ccccn2)cc1)NC(=O)[C@@H](NC(=O)OC)C(C)(C)C)C(C)(C)C`, the Potency result in test [1], in [2], in [3] and in test [4] was “inactive” throughout.

Consider `N[C@@H](Cc1ccc(N(CCCl)CCCl)cc1)C(=O)O`, for which the Potency result in [1], in test [2], in test [3], in test [10], in test [7] and in test [4] was “inactive” throughout. Also, the outcome in test [6] was inactive. The Potency was 19.5 µM (active) in [11] and 0.152 µM (active) in [12].

`C[C@]12CC[C@@H]3c4ccc(O)cc4C[C@@H](CCCCCCCCCS(=O)CCCC(F)(F)C(F)(F)F)[C@H]3[C@@H]1CC[C@@H]2O` (stereo not given in full): the Potency result in test [1], in [2], in test [3] and in [4] was “inactive” each time.

Regarding `COc1ccccc1OCC(O)CN1CCN(CC(=O)Nc2c(C)cccc2C)CC1` (stereo not given), the Potency entry in test [1], in [2], in test [3] and in test [4] was “inactive” throughout.

In the case of `COc1cc(C(=O)NCc2ccc(OCCN(C)C)cc2)cc(OC)c1OC`, the Potency result in [1], in [2], in [3] and in test [4] was “inactive” in each case.

Take `COc1ccc(C(CN(C)C)C2(O)CCCCC2)cc1` (stereo not given): the Potency result in [1], in test [2], in test [3], in test [5], in test [7] and in test [8] was “inactive” throughout. Further, the Potency entry in test [4], in test [9] and in test [13] was “inactive” in each case. For the same compound, the result in [6] was inactive.

Regarding `CNS(=O)(=O)CCc1ccc2[nH]cc(C3CCN(C)CC3)c2c1`, the Potency entry in test [1], in [2], in [3] and in test [4] was “inactive” each time.

As for `CN1C(CCl)Nc2cc(Cl)c(S(N)(=O)=O)cc2S1(=O)=O` (stereo not given), the Potency result in [1], in [2], in test [3], in test [4] and in [9] was “inactive” in each case.

`COc1cc(NC(C)CCCN)c2ncccc2c1` (stereo not given): the Potency result in [1], in test [2], in test [3] and in test [4] was “inactive” each time. In addition, the activity change, negative = inhibition in test [9] is 2.06%.

For `Nc1cc(-c2ccncc2)c[nH]c1=O`, the Potency result in [1], in [2], in test [3], in test [4] and in test [9] was “inactive” each time.
